# PubChem BioAssay
# Active and inactive are the calls of the source.
# Legend:
# [1] = A549 cell viability effects, profiling panel, calcein-AM fluorescence, 48 h, basal (AID 1162); settings: higher = more signal
# [2] = adipocyte viability effects, profiling panel, cell-based, 3T3-L1 adipocytes, calcein-AM fluorescence, 48 h, basal (AID 1163); settings: 3T3-L1 adipocytes viability, higher = more signal
# [3] = HepG2 cell viability effects, profiling panel, calcein-AM fluorescence, 48 h, basal (AID 1164); settings: higher = more signal
# [4] = MM1S cell viability effects, profiling panel, calcein-AM fluorescence, 48 h, basal (AID 1165); settings: higher = more signal;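 note: viability of MM1S multiple myeloma cells under basal unstimulated conditions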
# [5] = basal RPMI8226 viability, no added stimulus, profiling panel, cell-based, calcein-AM fluorescence, 48 h, PK04 Diversity Set (AID 1166); settings: RPMI8226 myeloma viability, higher = more signal;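 note: cells grown under basal conditions without added stimulus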
# [6] = basal HepG2 mitochondrial membrane potential changes, profiling panel, cell-based, JC-1 fluorescence, 24 h, 100 nL compound (AID 1167); settings: higher = more signal
# [7] = basal 3T3-L1 adipocyte mitochondrial potential changes, profiling panel, cell-based, JC-1 fluorescence, 3T3-L1 adipocytes, 24 h, 100 nL compound (AID 1168); settings: JC-1 mitochondrial fluorescence, higher = more signal, called active from +8 up or from −8 down
# [8] = basal RPMI8226 mitochondrial membrane potential changes, profiling panel, cell-based, JC-1 fluorescence, 24 h, 100 nL compound (AID 1169); settings: RPMI8226 myeloma, JC-1 mitochondrial potential fluorescence, higher = more signal
# [9] = basal MM1S mitochondrial membrane potential changes, profiling panel, cell-based, JC-1 fluorescence, 24 h, 100 nL compound (AID 1170); settings: higher = more signal
# [10] = A549 lung cancer cell viability effects, profiling panel, resazurin fluorescence, 24 h, PK04 Diversity Set (AID 1171); settings: higher = more signal, called active from +8 up or from −8 down
# Note: test concentration not given here.
SMILES,z-score [1],z-score [2],z-score [3],z-score [4],z-score [5],z-score [6],z-score [7],z-score [8],z-score [9],z-score [10]
CCOC(=O)[C@H](Cc1ccccc1)NC(=O)CCC1CC(OC(=O)NCCc2ccc(F)cc2)CC2(CCCC(COC(=O)NCC(c3ccccc3)c3ccccc3)O2)O1 (stereo not given in full),0.241,-0.351,-1.03,-3.42,-3.75,0.368,-0.88 (inactive),-1,-2.12,0.919 (inactive)
CC1CC/C=C\[C@H]2OC34C=CCN(C(C)C)C(=O)[C@H]3N(CCCO)C(=O)[C@@H]4C2C(=O)O1 (stereo not given in full),-0.478,-0.156,-0.381,-0.929,0.449,0.486,0.51 (inactive),-0.0642,0.687,0.385 (inactive)
CCOC(=O)CCN1C(=O)[C@H]2[C@H]3[C@H](O)[C@H](O)CC(=NOCc4ccccc4)[C@@H]3CC[C@H]2C1=O,0.16,0.112,-0.149,-0.104,1.16,-0.761,-0.522 (inactive),-0.043,-0.362,-0.0452 (inactive)
C=CCNC(=O)[C@H]1[C@@H]2C(=O)O[C@@H](c3ccccc3)[C@@H](c3ccccc3)N2[C@@H](c2ccc(O)cc2)[C@]12C(=O)N(C(=O)OCCOC)c1ccc(C#CC3=CCCCC3)cc12,-1.1,0.537,-0.444,-2.53,-3.23,-1.47,-0.777 (inactive),-0.611,-0.324,0.512 (inactive)
CO[C@H]([C@@H](C)[C@H](OC)c1ccccc1)[C@H](C)[C@@H](OC)[C@H](C)C(C)=O,1.29,-0.305,0.278,0.48,-0.345,0.0892,1.16 (inactive),-0.141,0.692,-0.0733 (inactive)
O=C(NN=C1C[C@@H](O)[C@@H](O)[C@@H]2[C@@H]3C(=O)N(c4ccc(F)cc4F)C(=O)[C@@H]3CC[C@@H]12)OCc1ccccc1,0.166,-0.902,-0.903,0.655,-0.768,-0.121,1.2 (inactive),-0.353,-0.0309,-0.0526 (inactive)
C=C(CCCC)C(=O)CC[C@@H](OC(C)=O)c1cccc(OCCO)c1,-0.985,-1.33,-2.45,-2.53,-2.28,-0.974,-0.673 (inactive),0.452,-0.238,-0.713 (inactive)
CC(C)C[C@@H]1NC(=O)[C@H]2C[C@@H](C(=O)O)[C@@H](c3ccc(O)cc3)N2C1=O,0.48,0.0559,0.111,-2.7,0.25,1.27,-0.0304 (inactive),0.433,-0.0341,-0.0496 (inactive)
CC(C)CON=C1C[C@@H](O)[C@@H](O)[C@@H]2[C@@H]3C(=O)N([C@@H](C)c4ccccc4)C(=O)[C@@H]3CC[C@H]12,0.58,-0.297,-0.0223,0.844,0.933,0.658,0.341 (inactive),0.53,-1.32,-0.511 (inactive)
CC(C)[C@@H](OCc1ccccc1)[C@H](C)C=NOC[C@@H](C)[C@H](OCc1ccccc1)C(C)C,0.243,-0.231,-0.661,0.27,0.0507,-0.245,-0.149 (inactive),0.0367,-0.0858,-0.689 (inactive)
Cc1cc2c(c(=O)o1)[C@H](O)[C@H]1O[C@H]1C2=O,-0.728,0.287,-1.03,-3.45,-2.96,-1.31,-0.883 (inactive),0.433,-1.12,-0.506 (inactive)
O=C1[C@H]2[C@H]3[C@H](O)[C@H](O)CC(=NOC[C@@H](O)COCc4ccco4)[C@H]3CC[C@H]2C(=O)N1Cc1ccc2c(c1)OCO2,-0.259,-0.672,-1.05,-0.642,-0.334,-0.41,-0.339 (inactive),-0.149,-0.635,-0.138 (inactive)
CCOC(=O)CCN1C(=O)[C@H]2[C@H]3[C@H](O)[C@H](O)CC(=O)[C@H]3CC[C@H]2C1=O,-0.439,1.43,0.0368,-0.904,-0.122,-0.103,-0.237 (inactive),0.0295,-1.28,-0.125 (inactive)
C[C@@H]1CC[C@H]2C(=O)O[C@H](COc3ccc(C(C)(C)C)cc3)CN2[C@H]1c1ccc(Br)cc1,1.29,0.0543,0.0624,-0.232,-0.0964,-1.12,-0.204 (inactive),-0.132,0.621,1.19 (inactive)
